Assay outcomes from PubChem BioAssay.
tim23-1 inh – growth inhibitors of tim23-1 mutant yeast, primary screen, luminescence, uHTS | S. cerevisiae tim23-1 growth, BacTiter-Glo luminescence, 24 h | inhibition, % at 20 µM | 330,000 compounds, 1.3% hits;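 active = growth inhibition of the mutant yeast at or above 50%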;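 also: temperature-sensitive mutant grown at 25 °C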
tim10-1 inh – growth inhibitors of tim10-1 mutant yeast, primary screen, luminescence, uHTS; S. cerevisiae tim10-1 ts strain growth, BacTiter-Glo, 24 h; inhibition, % at 20 µM; 330,000 compounds, 2.2% hits; AID 463190, 2010;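 active = inhibition of at least 40%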;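 also: mutant grown at 25 °C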
NALP1 yeast inh – NALP1 inflammasome inhibitors in reconstituted yeast, colorimetric, S. cerevisiae, triplicate retest. S. cerevisiae NALP1/ASC/caspase-1 growth, X-gal OD620, 72 h. inhibition, % at 10 µM. 280,000 compounds, 0.61% hits. AID 2071, 2009; in the data active = inhibition mostly above about 24%, no sharp cut-off; inactive = mostly below about 32%
NLRP3 yeast inh – NALP3 inflammasome inhibitors in reconstituted yeast, primary screen, luminescence, uHTS; inhibition, % at 10 µM; AID 2825, 2010; Yeast reconstituted NLRP3/ASC/caspase-1, beta-gal luminescence, 24 h; 330,000 compounds, 0.39% hits;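 active = inhibition of 50% or more; inactive = inhibition below 50%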
TIM10 inh – growth inhibitors of isogenic TIM10 control yeast, primary screen, counter-screen for tim10-1 yeast inhibitor project, luminescence, uHTS; S. cerevisiae TIM10 strain growth, BacTiter-Glo luminescence, 24 h; inhibition, % at 10 µM; 330,000 compounds, 1.4% hits;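 active = inhibition of 40% or more at the single tested concentration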;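 also: wild-type TIM10 isogenic control strain grown at permissive 25 °C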
tim10-1 confirm – growth inhibitors of tim10-1 mutant yeast, confirmation, single concentration, luminescence, S. cerevisiae | shares compounds with tim10-1 inh | S. cerevisiae tim10-1 ts strain growth, BacTiter-Glo, 24 h | inhibition, % at 20 µM | 7,400 compounds, 56% hits;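 active = inhibition of yeast growth at or above a set limit in either of two repeat tests at 20 µM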;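 also: tim10-1 mutant grown at permissive 25 °C to find synthetic lethal compounds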
tim10 confirm – growth inhibitors of wild-type TIM10 yeast, confirmation, counter-screen for tim10-1 synthetic lethality project, single concentration, luminescence, S. cerevisiae. shares compounds with TIM10 inh. S. cerevisiae tim10 strain growth, BacTiter-Glo luminescence, 24 h. inhibition, % at 10 µM. 4,600 compounds, 63% hits. AID 463215, 2010;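 active = inhibition of yeast growth at or above a set limit in either of two replicates at 10 µM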; also: this counterscreen used the strain with wild-type TIM10
Of the large screens only hits and unclear results are named; the others gave an inactive call (follow-up assays come after a bar, where shown). Only some compounds are listed: those with a hit (about 4% of all), similar ones and a draw of the others.

CN1CCN(S(=O)(=O)c2ccc(NC(=O)c3ccccc3Cl)cc2)CC1	none
CCc1c(C)nc2ncnn2c1Nc1ccc(C(C)=O)cc1	none
CC(C)CN(C(=O)C1CCCO1)c1c(N)n(CC(C)C)c(=O)[nH]c1=O (stereo not given)	none (no result: NALP1 yeast inh)
CCOC(=O)C(C(=O)OCC)C(Nc1ccc(Br)cc1)c1ccccc1 (stereo not given)	tim10-1 inh 51, TIM10 inh 51 | tim10-1 confirm 39 | tim10 confirm 52
O=C(NC1CCN(Cc2ccccc2)CC1)c1ccccc1Cl	none
Cc1c(Cl)cnc(NC(=O)COC(=O)c2ccc([N+](=O)[O-])s2)c1Cl	tim10-1 inh 49.0, TIM10 inh 65.8 | tim10-1 confirm inactive | tim10 confirm 81.8
O=C1c2ccccc2C(=O)c2c1ccc(C(=O)N1CCCCC1)c2NCCO	none
CCOC(=O)c1cc2c(OC)ccc(OC)c2n1CC(=O)c1ccccc1	none
CCCCn1c(N)c(N(CCOC)C(=O)c2cccc(-n3cnnn3)c2)c(=O)[nH]c1=O	none (no result: NALP1 yeast inh)
COc1nnc(-c2ccc(N3CCCCC3)c(N)c2)c2ccccc12	tim10-1 inh 44.4, TIM10 inh 49.1 (no result: NALP1 yeast inh) | tim10-1 confirm 35.9 | tim10 confirm 39.8
Cc1ccc(/C(N)=N/OC(=O)c2ccc3ccccc3c2)cc1	tim10-1 inh 54.1, TIM10 inh 54.5 | tim10-1 confirm 53.4 | tim10 confirm 66.0
COC(=O)c1sccc1NC(=O)c1ccc(C)o1	none
O=C(O)c1cc2c(s1)-c1ccccc1OC2	none
CCOc1ccc2c(c1)c1nnc(SCC3CCCO3)nc1n2C (stereo not given)	tim10-1 inh 46.3, TIM10 inh 44.5 | tim10-1 confirm 30.1 | tim10 confirm 47.1
CC(/C=N/n1c(-c2ccccc2)n[nH]c1=S)=C\c1ccco1	tim10-1 inh 42.2, TIM10 inh 43.7 | tim10-1 confirm inactive | tim10 confirm 41.0
COc1ccccc1-c1cc(C(F)(F)F)nc(S(=O)(=O)CCCC(=O)N2CCCCC2C)n1 (stereo not given)	tim10-1 inh 42.0, TIM10 inh 40.6 | tim10-1 confirm inactive | tim10 confirm inactive
CC(=O)N(Cc1ccc(F)cc1)C1=C(NCCc2ccccc2)C(=O)c2ccccc2C1=O	tim10-1 inh 41, TIM10 inh 45 | tim10-1 confirm inactive | tim10 confirm 31
CC(CCc1ccccc1)NC(=O)C(=O)c1c[nH]c2ccccc12 (stereo not given)	none
CC(C)CC(=O)NC(=S)NCCc1ccccc1	tim10-1 inh 46.9, TIM10 inh 45.6 | tim10-1 confirm inactive | tim10 confirm inactive
COc1ccc(C)c2sc(N3CCCC3)nc12	tim10-1 inh 44, TIM10 inh 44 | tim10-1 confirm 33 | tim10 confirm inactive
CN(C)C(CNC(=O)CNC(=O)c1ccc2ccccc2c1)c1ccccc1 (stereo not given)	none
O=C(NC(NNc1ccc([N+](=O)[O-])cc1)(C(F)(F)F)C(F)(F)F)c1ccc(F)cc1	none
O=C(Nc1ccccc1)/C(=C/c1ccc(O)cc1)NC(=O)c1ccco1	none
CC(=O)Oc1ccc(/C=C2\N=C(C3CCCCC3)OC2=O)cc1	tim10-1 inh 46, TIM10 inh 56 | tim10-1 confirm 46 | tim10 confirm 41
COc1cc(C)c(Cl)cc1S(=O)(=O)N1CCCC1	none
N/C(Cc1ccc(Cl)cc1)=N\OC(=O)c1ccc2ccccc2c1	tim10-1 inh 63.8, TIM10 inh 75.1 | tim10-1 confirm 60.2 | tim10 confirm inactive
Cc1onc(-c2ccccc2Cl)c1C(=O)NC(=S)Nc1ccc(C(C)(C)C)cc1	none (no result: NALP1 yeast inh)
CC(C1CC1)N(Cc1ccccc1)C(=S)Nc1cccc(C(F)(F)F)c1 (stereo not given)	tim10-1 inh 49.0, TIM10 inh 52.6 | tim10-1 confirm 48.1 | tim10 confirm inactive
O=C(COC(=O)c1ccc([N+](=O)[O-])o1)NCc1ccccc1	none (no result: NALP1 yeast inh)
